From PubChem BioAssay (Tox21)
Calls of active or inactive are those of the source. Calls follow the shape of the dose curve; as a rule, active = well fitted activation curve with a large enough effect in the repeat runs; inconclusive = weak or mixed curves; inactive = flat fitted curve, though single readings scatter.

Assay: Caspase-3/7 induction in CHO-K1 cells by small molecules, qHTS assay (AID 1346980); also: nearly all actives have a fitted effect of over 15% in size
Settings: CHO-K1 caspase-3/7 induction, Caspase-Glo luminescence, 17 h; series mostly up to 92.4 µM
From the text: National Center for Advancing Translational Sciences [NCATS]
NIH Chemical Genomics Center [NCGC]
U.S. Environmental Protection Agency [EPA]
National Institutes of Environmental Health Sciences [NIEHS]
National Toxicology Program [NTP]
Apoptosis is a process of programmed cell death and plays a central role in the development of multicellular organisms. It is a highly regulated process and induces cell death by activating caspases, which are the members of cysteine aspartic acid-specific protease (caspase) family. Caspases involved in apoptosis are classified by their mechanism of action as initiator caspases (caspase-2, -8, -9 and -10) and executioner caspases (caspase-3, -6, and -7). Inhibition of apoptosis results in number of cancers, autoimmune diseases, inflammatory diseases and viral infection. To identify small molecule compounds that induce apoptosis, a homogeneous, luminescent Caspase-Glo 3/7 assay was used. Wild type CHO-K1 cells were used to screen Tox21 libraries for identifying caspase-3/7 activity inducers.
CHO-K1 cells were dispensed at 1,500 per well in 5uL of culture medium into white solid bottom 1536-well plates (Corning Life Sciences, Corning, NY) using a Multidrop Combi (Thermo Scientific, Waltham, MA) dispenser. The assay plates were incubated at 37 C and 5% CO2 for 5hr, and then 23nL of compounds dissolved in DMSO and positive control were transferred using a Pintool station (Wako, San Diego, CA). The assay plates were incubated at 37C and 5% CO2 for 17hr. For caspase-3/7 activity read, 4uL of Caspase-Glo 3/7 reagent (Promega Corporation, Madison, WI) was added to each well of the assay plates using Flying Reagent Dispenser (FRD, Aurora Discovery, San Diego, CA) and incubated the assay plates at room temperature for 30min. The luminescence signal was quantified using a ViewLux plate reader (Perkin Elmer, Shelton, CT).

Row | Compound | outcome
1 | CC1(C)S[C@@H]2[C@H](NC(=O)COc3ccccc3)C(=O)N2[C@H]1C(=O)O | inactive
2 | CCCOC(=O)c1ccccc1 | inactive
3 | CCCCCCCCCCCCCCCCO | inactive
4 | CC(C)(Oc1ccc(CCNC(=O)c2ccc(Cl)cc2)cc1)C(=O)O | inactive
5 | CCCCC(C=O)CC (stereo not given) | inactive
6 | CCOC(=O)n1ccn(C)c1=S | inactive
7 | CCCCCC(=O)O | inactive
8 | O=[N+]([O-])c1ccc2nc[nH]c2c1 | inactive
9 | CN(C)c1ccc(Cc2ccc(N(C)C)cc2)cc1 | inactive
10 | COc1ccc(C)cc1N | inactive
11 | CC(CCl)OP(=O)(OC(C)CCl)OC(C)CCl (stereo not given) | inactive
12 | OC1C(O)C(O)C(O)C(O)C1O (stereo not given) | inactive
13 | CCCCCCCC=O | inactive
14 | CN(C)c1ccc(O)c2c1C[C@H]1C[C@H]3[C@H](N(C)C)C(=O)C(C(N)=O)=C(O)[C@@]3(O)C(=O)C1=C2O | inactive
15 | CC(=O)OCCOC(C)=O | inactive
16 | Nc1nc(N)nc(-c2ccccc2)n1 | inactive
17 | COc1cc(OC)c(C(=O)CCCN2CCCC2)c(OC)c1 | inactive
18 | CCNC(=S)NCC | inactive
19 | CN1C(=O)CC[C@H]1c1cccnc1 | inactive
20 | CCNc1ccccc1 | inactive

Row | Compound | outcome
21 | CC(=O)Oc1ccc(C)cc1 | inactive
22 | CCCCCCCCCCCC(=O)OC | inactive
23 | Nc1ccc(Cl)c(N)c1 | inactive
24 | O=C(O)c1ccc(C(=O)O)c(C(=O)O)c1 | inactive
25 | O=S(=O)(O)c1ccc(N=Nc2c(O)ccc3cc(S(=O)(=O)O)ccc23)cc1 | inactive
26 | O=c1[nH]cnc2[nH]ncc12 | inactive
27 | CC(=O)OC1CC(C)OC(C)O1 (stereo not given) | inactive
28 | c1ccc2c(c1)Cc1ccccc1-2 | inactive
29 | CC(CCO)CC(C)(C)C (stereo not given) | inactive
30 | COc1ccc(CCC(C)=O)cc1 | inactive
31 | CC(C)(C#N)c1cc(Cn2cncn2)cc(C(C)(C)C#N)c1 | inactive
32 | CSc1ccc(Cl)cc1 | inactive
33 | NCCNCCN | inactive
34 | C=C(C)C(=O)OCC(C)C | inactive
35 | C=CC(=O)OCCC(=O)O | inactive
36 | CC(C)OC(=O)COc1ccc(Cl)cc1Cl | inactive
37 | CCO[Si](CCC#N)(OCC)OCC | inactive
38 | C=CC[N+](C)(C)CC=C | inactive
39 | C=CC(C)CCCC(C)(C)O (stereo not given) | inactive
40 | C[C@]12CCC(=O)C=C1CC[C@@H]1[C@@H]2[C@@H](O)C[C@@]2(C)[C@H]1CC[C@]2(O)C(=O)CO | inactive
